# A number with no mark means an inactive call. Activity calls are given as the source filed them. Unless noted, no stated cut-off is given here; in the data, active means inhibition above about 28%; inactive means the rest.
# System: not listed separately
# Experiment: StAR promoter reporter inhibitors, counter-screen for LRH-1 inverse agonist project, cell-based, luminescence, high throughput (AID 651611)
# Conditions: StAR promoter luciferase reporter counterscreen, at 3.6 µM, stronger effect = higher value
row,Structure (SMILES),inhibition
1,COc1ccc(NC(=O)CSc2n[nH]c(-c3ccccn3)n2)cc1,2.28%
2,Cc1cc(S(=O)(=O)NCc2ccncc2)c(C)cc1Br,-10.6%
3,Cc1onc(-c2c(F)cccc2Cl)c1C(=O)Nc1cccc2nsnc12,8.33%
4,O=C(Nc1ccc2oc(-c3cccnc3)nc2c1)c1ccc([N+](=O)[O-])o1,8.01%
5,COc1cc(C(=O)NN=Cc2ccc(N(C)C)cc2)cc(OC)c1OC,37.3% (active)
6,COc1ccc(CCNC(=O)CSc2nn3c(=O)c(C)nnc3s2)cc1OC,8.26%
7,CCOC(=O)C1CCCN(S(=O)(=O)c2ccc(S(=O)(=O)N(CC)CC)cc2)C1 (stereo not given),18.1%
8,COc1ccc(/C=C/C(=O)c2cc(F)ccc2OC(=O)c2ccccc2C)cc1OC,52.9% (active)
9,Cc1cc(C(=O)CSc2nnnn2-c2ccccc2)c(C)n1-c1ccc2c(c1)OCO2,0.11%
10,O=[N+]([O-])c1cccc(-c2ccc3nnc(SCc4cccnc4)n3n2)c1,3.6%
11,O=c1cc(C2CCCCC2)[nH]c(=O)[nH]1,10.2%
12,COc1cc(CSc2nnnn2-c2ccc(C)cc2)cc(OC)c1OC,24.4%
13,N#Cc1cc(Br)ccc1N=C1CCCN1c1ccccc1,2.82%
14,Cc1onc(-c2cccc(Cl)c2Cl)c1C(=O)O/N=C(\N)c1ccc([N+](=O)[O-])o1,11.8%
15,CCc1c(O)nc(SCC(=O)Nc2ccccc2C)n(-c2ccc(C)cc2)c1=O,14.4%
16,O=c1c2ccc(Cl)cc2nc(-c2cccc(C(F)(F)F)c2)n1O,26.8%
17,CC1CCCC(C)N1C(=O)COC(=O)Cc1ccc(F)cc1 (stereo not given),-0.44%
18,CCOc1ccc(NC(=O)COC(=O)CC2CCCCC2)cc1,9.8%
19,CN1CCN(C2=C(Cl)C(=O)N(c3ccc(Cl)c(Cl)c3)C2=O)CC1,11.1%
20,CC(=O)Nc1ncc(Cc2cc(Cl)ccc2Cl)s1,11.1%

row,Structure (SMILES),inhibition
1,COc1cc(NC(=O)CN2C(=O)NC(c3ccccc3)(c3ccccc3)C2=O)c(C)cc1[N+](=O)[O-],24.1%
2,C/C(=N\NC(N)=S)c1ccc(Cl)s1,16.8%
3,Cc1ccc(C)c(NC(=O)CSc2nnc(-c3ccccc3)n2N)c1,-26.9%
4,CC(=O)Nc1ccc(NC(=O)CSc2nnnn2C2CCCCC2)cc1,17%
5,COc1ccc(/C=N/NC(=O)c2cc(-c3ccc(C)cc3C)nc3ccccc23)cc1COC(C)=O,1.71%
6,CCC(=O)N1CCN(c2ccc(Cl)cc2NC(=O)c2ccc([N+](=O)[O-])o2)CC1,22.8%
7,O=C(Cc1c(Cl)cccc1Cl)Nc1ccncc1,16.9%
8,O=[N+]([O-])c1ccc(/C=N/n2c(CO)nc3ccccc32)s1,16.3%
9,COc1ccc(CCNC(=O)CSc2nc(O)c(CCC(C)C)c(=O)[nH]2)cc1OC,2.2%
10,COc1cccc2sc(N3CCN(C(=O)c4ccc([N+](=O)[O-])o4)CC3)nc12,25.2%
11,Cc1ccc(Nc2nc(-c3cccnc3)nc3ccccc23)cc1,36.1% (active)
12,CC(C)(C)c1ccc(C(=O)Nc2ccc(C(=O)NCc3cccnc3)cc2)cc1,82.1% (active)
13,CC(=O)Nc1cc(-c2ccc(S(C)(=O)=O)cc2)cn2c(-c3ccc(F)c(Cl)c3)cnc12,12.9%
14,O=C(C1=C[C@@H](C2CCCCC2)C[C@@H](OCc2ccc(CO)cc2)O1)N1CCN(Cc2ccc3c(c2)OCO3)CC1,12%
15,O=C(CN(Cc1ccccc1)C(=O)CCl)c1cccc(Br)c1,19%
16,COc1cc(C(=O)NC2CCN(C)CC2)ccc1Nc1ncc2c(n1)N(CCc1ccccc1)CCC(=O)N2C,63.2% (active)
17,O=c1c2ccccc2ncn1Cc1ccco1,1.6%
18,CCc1nc(SCC(=O)c2ccccc2)c2ccccc2n1,7.58%
19,CCc1ccccc1NC(=O)CSc1nnc([C@@H](NC(=O)OC(C)(C)C)C(C)C)o1,5.95%
20,Cc1sc2ncnc(NCC(O)c3ccc([N+](=O)[O-])cc3)c2c1C (stereo not given),15.4%

# Molecular target: Nuclear receptor subfamily 5 group A member 2 (Homo sapiens) (UniProt O00482)
# Experiment: NR5A2 activity suppression in reporter cells – cell-based, luminescence, confirmation (AID 651613; in the data active means inhibition above about 42%;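 further: HEK293T cells co-transfected with LRH-1 and StAR promoter luciferase reporter; 0% = vehicle wells and 100% = parental cells lacking receptor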)
# Conditions: cell-based LRH-1 luciferase reporter, inverse agonism; at 3.6 µM; stronger effect = higher value
# Chain of Nuclear receptor subfamily 5 group A member 2 (Homo sapiens) (O00482 whole entry, looked up): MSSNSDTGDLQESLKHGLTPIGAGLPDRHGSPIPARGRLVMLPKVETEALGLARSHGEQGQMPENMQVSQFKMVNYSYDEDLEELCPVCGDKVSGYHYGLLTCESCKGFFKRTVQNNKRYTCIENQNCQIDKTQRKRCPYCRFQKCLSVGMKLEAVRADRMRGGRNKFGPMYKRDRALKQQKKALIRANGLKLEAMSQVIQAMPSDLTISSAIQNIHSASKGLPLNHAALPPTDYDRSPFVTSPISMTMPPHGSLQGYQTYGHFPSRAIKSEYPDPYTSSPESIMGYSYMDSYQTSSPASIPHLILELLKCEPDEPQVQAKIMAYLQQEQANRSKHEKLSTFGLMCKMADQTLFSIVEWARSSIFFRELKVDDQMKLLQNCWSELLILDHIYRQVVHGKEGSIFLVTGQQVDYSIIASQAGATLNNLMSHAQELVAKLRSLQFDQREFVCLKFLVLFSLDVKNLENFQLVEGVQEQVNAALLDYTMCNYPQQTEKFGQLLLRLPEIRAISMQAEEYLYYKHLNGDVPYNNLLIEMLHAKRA
row,Structure (SMILES),inhibition
1,COc1ccc(NC(=O)CSc2n[nH]c(-c3ccccn3)n2)cc1,32.4%
2,Cc1cc(S(=O)(=O)NCc2ccncc2)c(C)cc1Br,39%
3,Cc1onc(-c2c(F)cccc2Cl)c1C(=O)Nc1cccc2nsnc12,52.1% (active)
4,O=C(Nc1ccc2oc(-c3cccnc3)nc2c1)c1ccc([N+](=O)[O-])o1,58.1% (active)
5,COc1cc(C(=O)NN=Cc2ccc(N(C)C)cc2)cc(OC)c1OC,37.8%
6,COc1ccc(CCNC(=O)CSc2nn3c(=O)c(C)nnc3s2)cc1OC,57.5% (active)
7,CCOC(=O)C1CCCN(S(=O)(=O)c2ccc(S(=O)(=O)N(CC)CC)cc2)C1 (stereo not given),60.3% (active)
8,COc1ccc(/C=C/C(=O)c2cc(F)ccc2OC(=O)c2ccccc2C)cc1OC,41.1%
9,Cc1cc(C(=O)CSc2nnnn2-c2ccccc2)c(C)n1-c1ccc2c(c1)OCO2,42.3% (active)
10,O=[N+]([O-])c1cccc(-c2ccc3nnc(SCc4cccnc4)n3n2)c1,62.1% (active)
11,O=c1cc(C2CCCCC2)[nH]c(=O)[nH]1,48.1% (active)
12,COc1cc(CSc2nnnn2-c2ccc(C)cc2)cc(OC)c1OC,53.3% (active)
13,N#Cc1cc(Br)ccc1N=C1CCCN1c1ccccc1,44.5% (active)
14,Cc1onc(-c2cccc(Cl)c2Cl)c1C(=O)O/N=C(\N)c1ccc([N+](=O)[O-])o1,69.7% (active)
15,CCc1c(O)nc(SCC(=O)Nc2ccccc2C)n(-c2ccc(C)cc2)c1=O,56.4% (active)
16,O=c1c2ccc(Cl)cc2nc(-c2cccc(C(F)(F)F)c2)n1O,42.6% (active)
17,CC1CCCC(C)N1C(=O)COC(=O)Cc1ccc(F)cc1 (stereo not given),47.2% (active)
18,CCOc1ccc(NC(=O)COC(=O)CC2CCCCC2)cc1,44.4% (active)
19,CN1CCN(C2=C(Cl)C(=O)N(c3ccc(Cl)c(Cl)c3)C2=O)CC1,39.3%
20,CC(=O)Nc1ncc(Cc2cc(Cl)ccc2Cl)s1,50.2% (active)

row,Structure (SMILES),inhibition
1,COc1cc(NC(=O)CN2C(=O)NC(c3ccccc3)(c3ccccc3)C2=O)c(C)cc1[N+](=O)[O-],46% (active)
2,C/C(=N\NC(N)=S)c1ccc(Cl)s1,55.8% (active)
3,Cc1ccc(C)c(NC(=O)CSc2nnc(-c3ccccc3)n2N)c1,53% (active)
4,CC(=O)Nc1ccc(NC(=O)CSc2nnnn2C2CCCCC2)cc1,57.9% (active)
5,COc1ccc(/C=N/NC(=O)c2cc(-c3ccc(C)cc3C)nc3ccccc23)cc1COC(C)=O,52.8% (active)
6,CCC(=O)N1CCN(c2ccc(Cl)cc2NC(=O)c2ccc([N+](=O)[O-])o2)CC1,64.7% (active)
7,O=C(Cc1c(Cl)cccc1Cl)Nc1ccncc1,53.1% (active)
8,O=[N+]([O-])c1ccc(/C=N/n2c(CO)nc3ccccc32)s1,62.2% (active)
9,COc1ccc(CCNC(=O)CSc2nc(O)c(CCC(C)C)c(=O)[nH]2)cc1OC,61.7% (active)
10,COc1cccc2sc(N3CCN(C(=O)c4ccc([N+](=O)[O-])o4)CC3)nc12,69.2% (active)
11,Cc1ccc(Nc2nc(-c3cccnc3)nc3ccccc23)cc1,54.1% (active)
12,CC(C)(C)c1ccc(C(=O)Nc2ccc(C(=O)NCc3cccnc3)cc2)cc1,90.4% (active)
13,CC(=O)Nc1cc(-c2ccc(S(C)(=O)=O)cc2)cn2c(-c3ccc(F)c(Cl)c3)cnc12,61.1% (active)
14,O=C(C1=C[C@@H](C2CCCCC2)C[C@@H](OCc2ccc(CO)cc2)O1)N1CCN(Cc2ccc3c(c2)OCO3)CC1,46.2% (active)
15,O=C(CN(Cc1ccccc1)C(=O)CCl)c1cccc(Br)c1,55.7% (active)
16,COc1cc(C(=O)NC2CCN(C)CC2)ccc1Nc1ncc2c(n1)N(CCc1ccccc1)CCC(=O)N2C,54.8% (active)
17,O=c1c2ccccc2ncn1Cc1ccco1,10.5%
18,CCc1nc(SCC(=O)c2ccccc2)c2ccccc2n1,45.8% (active)
19,CCc1ccccc1NC(=O)CSc1nnc([C@@H](NC(=O)OC(C)(C)C)C(C)C)o1,45.9% (active)
20,Cc1sc2ncnc(NCC(O)c3ccc([N+](=O)[O-])cc3)c2c1C (stereo not given),51.7% (active)

# From PubChem BioAssay
